{
  "source": "PubChem BioAssay AID1259399",
  "about": "(Fisher Drug Discovery Resource Center, 2018)",
  "note": "The campaign covered roughly 160,000 compounds. About 240 (0.15%) were called active. The sample holds actives, similar compounds and a random draw of the others, so the mix is not that of the screen. A number with no mark means an inactive call. No stated cut-off is given here; in the data, active means inhibition above about 40%; inactive means the rest.",
  "data": [
    {"target": "Cyclic GMP-AMP synthase (Mus musculus) (UniProt Q8C6L5)", "sequence (Q8C6L5 whole entry, looked up)": "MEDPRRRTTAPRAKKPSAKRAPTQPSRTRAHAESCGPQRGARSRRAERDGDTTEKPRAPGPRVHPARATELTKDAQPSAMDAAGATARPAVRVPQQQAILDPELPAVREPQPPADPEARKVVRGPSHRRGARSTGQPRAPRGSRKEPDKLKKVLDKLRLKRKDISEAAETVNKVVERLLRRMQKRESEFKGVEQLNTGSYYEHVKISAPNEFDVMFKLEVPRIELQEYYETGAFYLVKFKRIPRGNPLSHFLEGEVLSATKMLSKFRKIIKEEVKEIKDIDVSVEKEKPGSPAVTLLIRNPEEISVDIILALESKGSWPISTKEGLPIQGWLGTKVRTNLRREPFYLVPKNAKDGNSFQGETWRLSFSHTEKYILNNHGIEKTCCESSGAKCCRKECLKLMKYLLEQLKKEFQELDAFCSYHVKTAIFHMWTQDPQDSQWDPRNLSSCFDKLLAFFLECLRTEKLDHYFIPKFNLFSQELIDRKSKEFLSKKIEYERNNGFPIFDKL", "assay": "cyclic GMP-AMP synthase inhibitors, mouse, primary biochemical chemiluminescence (AID 1259399);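 further: 0% = negative control wells and 100% = reference inhibitor with no enzyme activity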", "conditions": "recombinant cGAS, Kinase-Glo ATP depletion luminescence; at 12.5 µM; active compounds read high", "values": [
      {"smiles": "COc1ccc(-n2c(SCC(=O)N3CCN(C(=O)C(c4ccccc4)c4ccccc4)C(C)C3)nnc2-c2cccc(OC)c2)cc1", "note": "(stereo not given)", "inhibition": "-6.69%"},
      {"smiles": "O=C(CCN1C(=O)COc2ccccc21)N1CCC2(CCCO2)CC1", "inhibition": "-9.44%"},
      {"smiles": "O=C(CN1CCCC1Cn1cccn1)NCCc1ccc(F)cc1", "note": "(stereo not given)", "inhibition": "-4.22%"},
      {"smiles": "CC(C)(C)n1nc2c(c1NC(=O)c1ccc3c(c1)OCO3)CSC2", "inhibition": "-7.2%"},
      {"smiles": "CCc1ccc(NC(=O)CSc2nccn3nc(-c4ccc(C)cc4)cc23)cc1", "inhibition": "-6.93%"},
      {"smiles": "COc1cccc(-c2cc(-c3ccc(C(=O)NCCc4ccc(OC)c(OC)c4)cc3)[nH]n2)c1", "inhibition": "-4.79%"},
      {"smiles": "CCCS(=O)(=O)N1CCN(c2ccc(C)nn2)CC1", "inhibition": "-8.23%"},
      {"smiles": "CCc1cc(N2CCN(c3ccccc3F)CC2)nc(SCc2cccc(C(=O)NCC3CCCO3)c2)n1", "note": "(stereo not given)", "inhibition": "-4.77%"},
      {"smiles": "COc1ccc(/C=C/C(=O)N2CCC3(CC2)CC3C(=O)N2CCN(c3ccccn3)CC2)cc1OC", "note": "(stereo not given)", "inhibition": "-22.2%"},
      {"smiles": "CC(C)N(CC(=O)N(Cc1ccc(F)cc1)Cc1ccco1)C(=O)c1ccc(-c2ccccc2)cc1", "inhibition": "-5.81%"},
      {"smiles": "CCOc1ccc(C2c3[nH]c4ccccc4c3CCN2C(=O)CSC)cc1", "note": "(stereo not given)", "inhibition": "-3.44%"},
      {"smiles": "CCCN1CCN(S(=O)(=O)c2[nH]ncc2C(=O)OCC)CC1", "inhibition": "-10.5%"},
      {"smiles": "O=C1c2ccccc2C(=O)c2cc(Sc3ccccc3)ccc21", "inhibition": "-6.93%"},
      {"smiles": "CCOC(=O)C1=C(O)/C(=C\\c2cc(O)cc(O)c2)SC1=Nc1cccc(C(F)(F)F)c1", "inhibition": "-2.35%"},
      {"smiles": "Cc1ccc(N(CCCCN2C(=O)c3ccccc3C2=O)C(=O)/C=C/c2ccccc2Cl)cc1", "inhibition": "-4.6%"},
      {"smiles": "O=C1OC(c2ccc(Cl)cc2)=NC1=Cc1ccc(N2CCOCC2)s1", "inhibition": "-5.28%"},
      {"smiles": "CCOC(=O)CN(C(=O)c1cc(C)oc1C)[C@H]1[C@H](OC)[C@@H]2O[C@H]1c1ccccc12", "inhibition": "-0.832%"},
      {"smiles": "CCOc1c(Br)cc(Br)cc1CNCC(=O)N1CCCC1", "inhibition": "-7%"},
      {"smiles": "CC(C)Nc1cc(N2CC(c3ccccn3)C2)ncn1", "inhibition": "-15.6%"},
      {"smiles": "CSc1ccc(C(=O)N2CCCC(CO)(CCCc3ccccc3)C2)cc1", "note": "(stereo not given)", "inhibition": "-6.85%"},
      {"smiles": "CC1c2cccn2CCN1Cc1ccc(C#N)cc1F", "note": "(stereo not given)", "inhibition": "-13.4%"},
      {"smiles": "Cc1ccc(C)c(Cn2ccnc2CN(CC(C)C)C(=O)c2cccc(F)c2)c1", "inhibition": "-11.5%"},
      {"smiles": "COc1ccc(N2C(=O)c3cccc4cccc(c34)C2=O)cc1OC", "inhibition": "-7.45%"},
      {"smiles": "CCCc1cc(C(=O)NC(CC)C2CCCO2)sc1C", "note": "(stereo not given)", "inhibition": "3.24%"},
      {"smiles": "Fc1ccc(CN2CCCn3cccc3C2c2ccoc2)cc1Cl", "note": "(stereo not given)", "inhibition": "0.16%"},
      {"smiles": "Cc1ccc(NC(=O)c2ccc(CSc3nc(Cl)cc(N4CCN(C/C=C/c5ccccc5)CC4)n3)cc2)cc1C", "inhibition": "-2.86%"},
      {"smiles": "CCn1c(=NC(=O)Cc2ccc(C)c(C)c2)sc2cc3c(cc21)OCCO3", "inhibition": "-9.59%"},
      {"smiles": "Cn1c(=O)n(Cc2ccc(Cl)cc2)c(=O)c2c1nc1oc(C(C)(C)C)cn12", "inhibition": "-8.53%"},
      {"smiles": "O=C(COc1ccc(Cl)cc1)NCC1CCN(c2nc(Cc3ccc(F)cc3)ns2)CC1", "inhibition": "-5.03%"},
      {"smiles": "COc1ccc(CC(=O)NNC(=O)c2cccn(Cc3ccc(F)cc3)c2=O)cc1", "inhibition": "-6.25%"},
      {"smiles": "COCCCn1c(CN2CCCC(C(=O)c3ccccc3)C2)cnc1S(C)(=O)=O", "note": "(stereo not given)", "inhibition": "-11%"},
      {"smiles": "COc1ccc(OC)c(CC(=O)NC2CC(C)(C)Cc3c2cnn3-c2cccc(F)c2)c1", "note": "(stereo not given)", "inhibition": "-9.44%"},
      {"smiles": "CC[N+](C)(CC)CCC[n+]1c(-c2ccccc2)c2cc(N)ccc2c2ccc(N)cc21", "inhibition": "78.9% (active)"},
      {"smiles": "Oc1c(Cl)cc(Cl)c2ccc(N/N=C\\c3cccc(Oc4ccccc4)c3)nc12", "inhibition": "-3.37%"},
      {"smiles": "COCCN(CCOC)Cc1cc(=O)oc2cc(-c3ccccc3)c(O)cc12", "inhibition": "2.45%"},
      {"smiles": "O=c1cc(-c2ccc(F)cc2)ncn1Cc1cccc2ccccc12", "inhibition": "5.38%"},
      {"smiles": "O=C(Nc1cccc(-c2cccc(-c3ccc(F)cc3)n2)c1)c1c(F)c(F)c(F)c(F)c1F", "inhibition": "-6.45%"},
      {"smiles": "CCCc1nnc2sc(CCc3c(C)n[nH]c3C)nn12", "inhibition": "-9.34%"},
      {"smiles": "CCn1nc(C(=O)N2CCN(c3ccccc3)CC2)c2c1CCN(C(=O)c1csc(SC)n1)C2", "inhibition": "-7.21%"},
      {"smiles": "CCc1nc2ccc(C(=O)N(C)Cc3ccccc3)cn2c1N(C)C(=O)c1cccc(OC)c1", "inhibition": "-0.76%"},
      {"smiles": "COCC(=O)Nc1cccc(-n2nc(OCCc3ccc(OC)cc3)nc2-c2ccc(C(F)(F)F)cc2)c1", "inhibition": "-3.56%"},
      {"smiles": "CCN1CCN(C(=O)c2ccc(CSc3nnc(-c4cccs4)n3CC)cc2)CC1", "inhibition": "-5.22%"},
      {"smiles": "CCCCn1c(SCc2nnc(C)o2)nc2sc(C)c(C)c2c1=O", "inhibition": "-8.28%"},
      {"smiles": "C=CCN(C(=O)CCl)c1nc(-c2ccc(Cl)c(Cl)c2)cs1", "inhibition": "72.2% (active)"},
      {"smiles": "CC(C)(C)c1cc2nc(C(=O)NCCc3ccccn3)cc(-c3ccccc3F)n2n1", "inhibition": "-5%"},
      {"smiles": "COc1ccc(C(NC(=O)C2CCN(CCCc3ccccc3)CC2)c2cccs2)cc1", "note": "(stereo not given)", "inhibition": "-2.89%"},
      {"smiles": "CCCS(=O)(=O)N1CCCC(C(=O)NC(C)CC)C1", "note": "(stereo not given)", "inhibition": "-2.19%"},
      {"smiles": "CCCCn1nnnc1CSc1nc(C)c(C)c(C)c1C#N", "inhibition": "0.584%"},
      {"smiles": "CCc1nc2c(OCC(N)=O)cccn2c1N(C)C(=O)c1ccc(OC)cc1", "inhibition": "-2.96%"},
      {"smiles": "Cc1nc2n(n1)C(=O)C(C(c1cccs1)N1CCN(CCO)CC1)S2", "note": "(stereo not given)", "inhibition": "-7.74%"},
      {"smiles": "O=c1n(Cc2noc(-c3ccoc3)n2)nnn1-c1cccs1", "inhibition": "-17.5%"},
      {"smiles": "CC1(C(=O)Nc2cccc3cccnc23)CCN1C(=O)Cc1ccccc1Cl", "note": "(stereo not given)", "inhibition": "-5.18%"},
      {"smiles": "C[N+](C)(CCCCCC[N+](C)(C)CCCN1C(=O)c2cccc3cccc(c23)C1=O)CCCN1C(=O)c2cccc3cccc(c23)C1=O", "inhibition": "75.6% (active)"},
      {"smiles": "COc1cccc(C(CN2CCN(C(=O)c3oc4ccccc4c3C)CC2)OCc2cccc(Cl)c2)c1", "note": "(stereo not given)", "inhibition": "-3.76%"},
      {"smiles": "COC[C@H](C)NC(=O)Cc1sc(C)nc1C", "inhibition": "-2.6%"},
      {"smiles": "CC12OC3(CCCCC3)C(C)(OC13CCCCC3)O2", "inhibition": "-2%"},
      {"smiles": "CCCCc1nc(N2CCN(C(=O)Cc3cccs3)CC2)c2c(C)nn(-c3ccc(F)cc3)c2n1", "inhibition": "-4.18%"},
      {"smiles": "S=C(NN=CC1CC=CCC1)NC1CCCCC1", "note": "(stereo not given)", "inhibition": "-5.67%"},
      {"smiles": "COc1cccc(Cc2c(C)nc(C)nc2N2CCN(S(=O)(=O)c3ccc(NC(C)=O)cc3)CC2)c1", "inhibition": "-9.89%"},
      {"smiles": "CCOc1ccc(S(=O)(=O)Nc2ccc3oc(-c4ccccc4)cc3c2)cc1", "inhibition": "-4.93%"},
      {"smiles": "CC(C)(C)c1cc(=O)n2[nH]cc(-c3ccc(Cl)cc3)c2n1", "inhibition": "40% (active)"},
      {"smiles": "Cc1cc(C)n(-c2ccc(N3CCN(S(=O)(=O)c4ccc(C)c(C)c4)CC3)nn2)n1", "inhibition": "-8.08%"},
      {"smiles": "C=CCN(Cc1cccnc1)C(=O)C1CCCN1C(=O)C1CCCCC1", "note": "(stereo not given)", "inhibition": "-14.1%"},
      {"smiles": "Cc1c[nH]c(=O)n1-c1ccc(C(=O)Nc2cc(Cl)c(N)c(Cl)c2)cc1", "inhibition": "-14.6%"},
      {"smiles": "COc1ccc(-c2nnc3ccc(OCCNS(=O)(=O)c4cccs4)nn23)cc1", "inhibition": "-9.21%"},
      {"smiles": "CCc1ccc(-c2nn(-c3ccccc3)cc2C=NO)cc1", "inhibition": "-6.62%"},
      {"smiles": "CCOC(=O)c1c(NC(=O)c2cccc3c2-c2ccccc2C3=O)c(-c2ccc(OC)c(OC)c2)cn1Cc1ccccc1", "inhibition": "-5.46%"},
      {"smiles": "COc1ccccc1C(=O)N1CCN(CC(OCc2c(F)cccc2F)c2ccc(Cl)cc2)CC1", "note": "(stereo not given)", "inhibition": "-2.63%"},
      {"smiles": "O=C(NC(c1ccccc1)c1ccc(Cl)cc1)C1CC1(c1ccccc1)c1ccccc1", "note": "(stereo not given)", "inhibition": "-5.82%"},
      {"smiles": "O=C1c2ccccc2C(=O)N1CN(C(=O)C(F)(F)F)c1ccc(I)cc1", "inhibition": "-2.77%"},
      {"smiles": "Cc1ccccc1-n1c(SCCCC(=O)N2CCN(C(=O)COCc3ccccc3)C(C)C2)nnc1-c1ccco1", "note": "(stereo not given)", "inhibition": "-5.31%"},
      {"smiles": "COc1ccccc1C(=O)N1CCC(n2c(=O)oc3ccc(Cl)cc32)CC1", "inhibition": "-5.6%"},
      {"smiles": "CC(C)(C)S(=O)(=O)c1ccc2nn(CC(=O)Nc3ccc(Cl)cc3)c(=O)n2n1", "inhibition": "-9.01%"},
      {"smiles": "COc1ccc(CCNC(=O)CCc2cc3c(n2-c2ccc(OC)cc2)-c2ccccc2CC3)cc1", "inhibition": "-9.29%"},
      {"smiles": "Cc1ccc(C)c(N2CCN(C(=O)c3cccc(F)c3)C(C)C2=O)c1", "note": "(stereo not given)", "inhibition": "-1.42%"},
      {"smiles": "NCCOCc1ccc(-c2ccc(F)c(CO)c2)cc1", "inhibition": "-21.2%"},
      {"smiles": "CCOCCCN(CC(=O)N(Cc1ccccc1)Cc1sccc1C)C(=O)c1cccc(Br)c1", "inhibition": "1.83%"},
      {"smiles": "Cc1ccccc1Cc1nc2c(c(=O)[nH]1)CN(C(=O)Cc1ccc(F)cc1)CC2", "inhibition": "-2.79%"},
      {"smiles": "CN(C)CCNC(=O)c1nn(-c2cccc(C(F)(F)F)c2)c(=O)n(Cc2ccccc2F)c1=O", "inhibition": "1.41%"},
      {"smiles": "Brc1ccc(N=c2oc3ccccc3cc2-c2nc3ccccc3[nH]2)cc1", "inhibition": "-0.816%"},
      {"smiles": "CCc1cc2c(=O)c(-c3ccc4c(c3)OCO4)c(C)oc2cc1OC1OC(CO)C(O)C(O)C1O", "note": "(stereo not given)", "inhibition": "-6.86%"},
      {"smiles": "COc1ncccc1-c1cc2c(cn1)nc(NCc1cccc(C)c1)n2C", "inhibition": "-6.3%"},
      {"smiles": "O=c1c(O)c(Br)ccc2c(Br)c(O)c(O)c(O)c12", "inhibition": "71.1% (active)"},
      {"smiles": "CCCC(=O)Nc1ccc(NC(=O)c2cc(C(C)C)[nH]n2)cc1OC", "inhibition": "-8.07%"},
      {"smiles": "Cc1cc(OC(=O)c2ccc(OC(C)C)cc2)c([N+](=O)[O-])c(=O)[nH]1", "inhibition": "-0.422%"}
    ]}
  ]
}
